Measured values: PubChem BioAssay AID652025 (National Center for Advancing Translational Sciences (NCATS), 2013)
The whole screen tested about 360,000 compounds, of which about 240 (0.067%) were called active. The sample holds actives, similar compounds and a random draw of the others, so the mix is not that of the screen. Values without a mark were called inactive. Rule as the data show it: active = activation above about 50%; inconclusive = mostly about 30% to 49%; inactive = weaker than that.

experiment: qHTS of IL-2 Activators; details: IL-2 activation reporter assay, cell-based qHTS; hits give high values; in transgenic mouse T cells; stimulated with anti-CD3/CD4/CD28 beads; also: 0% is about no effect
Description: The adaptive immune response against any infectious agent begins with the activation of an antigen specific T cell. This relatively rare and inert ("naive") T cell undergoes a massive proliferative expansion and differentiation process to generate sufficient number of potent pathogen-specific effector T cells. The effector T cells fight the infection by making cytokines and helping other cells to become fully armed as well. If any naive T cell has antigen receptors (TCRs) that can be activated by self peptides, then a variety of regulatory mechanisms kick in to prevent this cell from performing to its full potential. These processes collectively constitute the phenomenon of immunological tolerance and their failure leads to autoimmunity. One arm of tolerance involves generation of biochemical negative feedback downstream of the TCR (tuning). This is especially relevant to self antigens present in the body over long periods of time (chronic), which form the bulk of our proteome. The negative feedback serves to tune the TCR signaling, such that the ambient antigenic stimulation is nullified intracellularly. Unfortunately, this critical machinery serves as a target for chronic viral, bacterial and parasitic infections (as well as tumors), which can evade a robust immune response, simply by allowing T cells to tune down their signaling to pathogen or malignancy derived antigens. As such, disrupting the tuning in such cases would allow the tolerant T cell to function again and deliver a robust effector response.
If a therapeutic can restore responsiveness to the tuned down T cell, even for a short time, they could combat the pathogen without any additional immunization. To that end, we have developed a sensitive HTS T cell based assay based on IL-2. This assay will be screened against the Molecular Libraries Small Molecule Repository (MLSMR) to find small molecules that could elicit this response.
NIH Chemical Genomics Center [NCGC]
NIH Molecular Libraries Probe Centers Network [MLPCN]
Assay Submitter (PI): Ron Schwartz, NIAID
4 microL (750 cells/well) of unstimulated transgenic mouse T cells (columns 1-3,5-48) are dispensed into Aurora LoBase, black clear-bottom 1536-well assay plates; column 4 receives an identical concentration of transgenic memory T cells as a non-tolerant control. Compounds are then transferred via Kalypsys pin tool equipped with 1536-pin array (10 nL slotted pins, V&P Scientific, San Diego, CA). Following addition of compound and a 60 minute incubation, 1 microL of bead stimulation solution ((0.04 micron Fluospheres (Life technologies, CA) coated with 10ug/ml each anti-CD3 and anti-CD4 (clones 2C11 and GK1.5, BD Biosciences, CA) and mixed with 1ug/ml anti-CD28 (clone PV-1, BD biosciences, CA)). columns 2-48) is added to stimulate the IL-2 response pathway; media is instead added to column 1 as an unstimulated control, while PMA/ionomycin (Sigma Aldrich, MO) is added to column 3 as a control for IL-2 tolerance bypass. The plates are then incubated at 37 degrees C for 18 hours. EGFP and DsRed signal are then detected using an Acumen eX3 Explorer fluorescent plate cytometer. All cells are dispensed in cell media containing EHAA (Quality Biologicals, MD), RPMI (Quality Biologicals, MD), Glutamine (Life Technologies, CA), Penicillin/Streptomycin (Quality Biologicals, MD), 2-ME (Sigma Aldrich, MO) and 10% FBS (Gemini Bioproducts, CA) .

Compound | activation
COc1ccccc1N(C(=O)Cn1nnc2ccccc21)C(C(=O)NCc1ccco1)c1ccc(C)o1 (stereo unspecified) | -0.406%
O=C(CCN1C(=O)/C(=C/c2cccs2)SC1=S)NNC(=O)c1cccc(O)c1 | 133% (active)
CC(C)(C)NC(=O)C(c1ccc(Cl)cc1)N(CCO)C(=O)c1snc(C(N)=O)c1N (stereo unspecified) | 0.402%
COc1cccc2oc(CCc3ccccc3)cc(=O)c12 | 2.76%
O=C1C=CC(=O)N1c1ccc(N2CCCCC2)cc1 | -7.5%
CCCN(CC1CC1)C(=O)COC(=O)c1ccc(C)cc1O | -0.72%
O=c1[nH]c(CSc2ccccc2)nc2c1oc1ccccc12 | 0.844%
COC(=O)C1=C(N)Oc2c(oc(CO)cc2=O)C1c1c(F)cccc1Cl (stereo unspecified) | 1.1%
O=C(CSc1ccsc1[N+](=O)[O-])N1CCCCC1 | -0.638%
CCN(CC)C(=O)C1=C(C)N(Cc2ccc(F)cc2)C(=O)C(CC(=O)NCc2cccc3ccccc23)C1 (stereo unspecified) | -1.55%
C=CCN1C2CCCC1CC(NC(=S)Nc1cccc(OC)c1)C2 (stereo unspecified) | -0.0533%
CN(CCO)Cc1csc2ccc(Br)cc12 | -0.737%
C/C(=N\NC(=O)c1ccc(CSc2nc(C)cc(C)n2)cc1)C1CCCCC1 | -0.149%
O=S(=O)(Nc1nccs1)c1ccc2c(c1)OCCO2 | -0.72%
CC1=C(C(N)=O)C(c2ccc3c(c2)OCO3)n2nc(-c3cccc(C)c3)nc2N1 (stereo unspecified) | -0.667%
COc1ccc(-c2ccc3[nH]c4c(c3c2)CCN2C[C@H]3[C@H](C)ON(C)[C@H]3C[C@@H]42)cc1 | -3.69%
O=c1nc(NO)ccn1C1CCCO1 (stereo unspecified) | -4.07%
CC(=O)Nc1ccc(C(=O)Nc2cc(S(=O)(=O)N3CCOCC3)ccc2N2CCOCC2)cc1 | -2.32%
COc1cccc(C(=O)Nc2c3c(nn2-c2cccc(C)c2C)CS(=O)(=O)C3)c1OC | -0.743%

Compound | activation
O=C(CCN1C(=O)c2ccccc2C1=O)NNC(=O)c1ccc(Cl)cc1Cl | 0.499%
CCN(CC)c1ccc(NC(=O)C2CCC(CNc3c(N4CCCC4)c(=O)c3=O)CC2)c(C)c1 (stereo unspecified) | -0.247%
O=C(CS(=O)(=O)c1ccc(C(F)(F)F)cn1)NNC(=O)c1ccccc1 | 0.398%
NCCN1CCN2C(=O)CN(C(=O)c3ccccc3)CC12 (stereo unspecified) | 1.5%
C[C@H]1COc2cc(N3CCSCC3)ccc2S(=O)(=O)N1 | 0.723%
CCn1nc(C)c(CN2CCN(Cc3ccc(OC)c(C)c3C)C(CCO)C2)c1C (stereo unspecified) | -3.09%
O=C(Nc1ccc(Br)cc1)C1CCC(=O)N1Cc1ccccc1Cl (stereo unspecified) | -1.19%
CCN(CC(=O)NCCCN1CCOCC1)S(=O)(=O)c1cc(Cl)ccc1Cl | -0.326%
O=C(CSc1nc(Nc2ccccc2)nc(N2CCOCC2)n1)Nc1cc(Cl)ccc1O | -3.68%
Cc1cc(Br)ccc1SCC(=O)OCC(=O)NCc1ccc2c(c1)OCO2 | -3.89%
CN(CCCC(=O)Nc1nccs1)S(=O)(=O)c1ccc(Cl)cc1 | -1.49%
C=CCOC(=O)C1=C[C@H](c2ccc(Br)cc2)C[C@H](OCCCCO)O1 | 0.356%
CO[C@@H]1CN(C)C(=O)c2cc(NC(=O)Nc3cc(F)ccc3F)ccc2OC[C@H](C)N(C(=O)c2ccccn2)C[C@@H]1C | -0.0824%
CC(C)(C)NC(=O)CN1CCC(NC(=O)C23CC4CC(CC(C4)C2)C3)CC1 | -0.682%
CN(C)S(=O)(=O)c1ccc(N2CCCC2)c(C(=O)NCc2ccccc2)c1 | 0.204%
Cc1ccc(N(Cc2cc(=O)[nH]c3ccccc23)C(=O)CCl)cc1 | -4.77%
CC1CN(C(=S)Nc2cccc(F)c2)CC(C)O1 (stereo unspecified) | 0.508%
Cc1nc2ccc(S(=O)(=O)NCC(=O)NCCN3CCCCC3C)cc2s1 (stereo unspecified) | 0.794%
CC(=O)CC[C@@H](C)O[C@@H]1OC(C)[C@H](O)CC1O (stereo partly specified) | 0.121%

Compound | activation
CCC[C@H]1CCCC/C=C\CCCC(=O)OCCN1C(=O)OC(C)(C)C | -3.09%
CCN(CC)S(=O)(=O)c1ccc(CNC(=O)CN2C(=O)NC3(CCc4ccccc43)C2=O)cc1 (stereo unspecified) | -3.43%
O=C(NNC(=S)NC1CC2CCC1C2)c1ccc(Cl)cc1 (stereo unspecified) | -0.932%
CCOC(=O)c1cn[nH]c1NC(=S)Nc1ccccc1 | -3.84%
O=C(NCc1cccnc1)c1cc(C2CCCCN2C(=O)CCc2ccccc2)on1 (stereo unspecified) | -0.0033%
Nc1nc(-c2sc3nc4c(cc3c2N)CCCC4)nc(N2CCOCC2)n1 | -1.7%
O=C1/C(=C/c2cccs2)SC(=S)N1C1CCS(=O)(=O)C1 (stereo unspecified) | 2.78%
O=C1Cc2ccccc2Sc2ccc(Cl)cc21 | -0.448%
CCCC1NC(=O)NC(C)=C1C(=O)OCC (stereo unspecified) | -3.34%
CCC(C)NC(=O)/C=C/c1ccc(S(=O)(=O)NCc2ccco2)cc1 (stereo unspecified) | -0.382%
CCO[C@H]1OC(C(=O)N2CCOCC2)=C[C@@H](c2ccc3c(c2)OCO3)[C@@H]1CCCO | -0.126%
COc1ccc(N2CCN(C3CCCCC3NS(=O)(=O)c3ccccc3)CC2)cc1 (stereo unspecified) | -5.42%
COc1cccc(N2CCN(CC(=O)Nc3ccnn3C3CCCC3)CC2)c1 | 0.356%
Cc1ccc(-n2c(C)nnc2SCC(=O)NC2CC2)cc1 | -1.22%
COc1ccc(C(=O)C2CCCN(C(=O)c3cc4nc(C)cc(C)n4n3)C2)cc1F (stereo unspecified) | -1.95%
Cc1c(C(=O)OCC(=O)N2CCCC2=O)oc2ccccc12 | -1.29%
CCCCN(C(=O)/C=C/c1ccco1)c1c(N)n(CC(C)C)c(=O)[nH]c1=O | 5.81%
NC(=O)COc1ccc(C23CC4CC(CC(C4)C2)C3)cc1 | -3.06%
